This is a sample that favours compounds with a hit; in the whole collection about 2.6% have one here.
PHOSPHO1 inh: inhibitors of human PHOSPHO1 phosphatase; 290,000 compounds, 1.1% hits; inhibition, % at 13.3 µM; recombinant PHOSPHO1, absorbance phosphatase assay; AID 1565; in the data active = inhibition above about 60%
Target sequence (Q8TCT1 whole entry, looked up): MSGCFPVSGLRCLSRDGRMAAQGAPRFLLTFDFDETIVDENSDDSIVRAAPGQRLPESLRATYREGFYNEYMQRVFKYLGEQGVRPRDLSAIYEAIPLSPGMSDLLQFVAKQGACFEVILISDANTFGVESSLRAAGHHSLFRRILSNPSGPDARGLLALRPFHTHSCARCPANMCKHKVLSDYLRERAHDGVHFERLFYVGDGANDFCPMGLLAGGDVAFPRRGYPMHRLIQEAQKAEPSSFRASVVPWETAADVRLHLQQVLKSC
PABP FP inh: PABP-poly(A) binding inhibition; PABP-poly(A) RNA binding, fluorescence polarization; inhibition, % at 35 µM; 290,000 compounds, 1% hits; AID 2014;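 also: calls also rest on retests at 20 µM and on dose response follow-up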
CRFR2-BP antag: blocks CRF-induced signaling of the CRF-BP/CRF-R2 complex; HEK293 CRF-R2/CRF-BP, CRF-induced calcium fluorescence; inhibition, % at 11.8 µM; 350,000 compounds, 0.59% hits; AID 588475;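 active = inhibition of the ligand-induced calcium signal above about 50% at the single tested concentration, limit read from the data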
PABP1 MLLE inh: blocks PAM2 peptide binding to the PABP1 MLLE domain; GST-MLLE / FITC-PAM2 fluorescence polarization; P11940; 360,000 compounds, 0.36% hits; inhibition, % at 20 µM; in the data active = inhibition above about 35%, passing the limit was not always enough;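 also: plate controls were DMSO wells with GST-MLLE for no effect and wells lacking GST-MLLE protein for full effect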
eIF4H inh: inhibitors of RNA binding by human eIF4H | inhibition, % at 35 µM | AID 2012 | Q15056 | eIF4H fluorescence polarization binding assay | 290,000 compounds, 0.94% hits;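 also: calls also rest on retests at 20 µM and on dose response follow-up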
Starred values were filed as active, the others as inactive; ? = inconclusive; . = no result shown. Unless noted, no rule for the calls is given here.

SMILES	PHOSPHO1 inh	PABP FP inh	CRFR2-BP antag	PABP1 MLLE inh	eIF4H inh
CCn1c(SCC(=O)O)nc2sc3c(c2c1=O)CCC3	-9.2	37.0	9.9	10.6	48.1
Cc1nn(-c2ccccc2)c(Cl)c1/C=N/Nc1ccc(S(=O)(=O)Nc2ccccc2C(=O)O)cc1[N+](=O)[O-]	40.3	54.3*	74.0*	-6.8	91.5*
O=C(NC(=S)Nc1ccc(C(=O)N2CCOCC2)cc1)c1ccc([N+](=O)[O-])cc1	19.5	-7.8	-4.7	43.7*	0.4
O=C(Oc1ccc2c(c1)OCO2)c1cc2c(s1)CCC2	8.9	55.2*	-6.2	-0.1	98.5*
Oc1ccc(C=Nc2ccc3ncccc3c2)c(O)c1	9.5	61.5*	.	.	81.0*
Cc1ccc(S(=O)(=O)n2nc(OC(=O)c3ccccc3C)cc2N)cc1	10.3	-3.3	-15.4	-13.4	-6.1
COc1ccc(/C=N/n2c(-c3cc(C)[nH]n3)n[nH]c2=S)cc1OC	92.7*	10.5	-9.1	-20.5	10.9
CCn1c(N2CCN(CC(=O)c3c[nH]c4ccccc34)CC2)nc2c1c(=O)[nH]c(=O)n2C	73.5*	25.6	-0.2	-59.8	10.3
O=[N+]([O-])c1ccc(/C=[N+](\[O-])[C@@H]2CCCC[C@@H]2/[N+]([O-])=C/c2ccc([N+](=O)[O-])o2)o1	24.2	48.2*	-9.8	5.5	81.0*
O=C(CSC1=NCCS1)Nc1ccccc1F	8.6	0.4	-0.7	42.8*	-0.7
COc1ccccc1CNC(=O)CSC1=NCCS1	27.5	3.2	6.2	41.2*	-7.5
COc1ccc(-c2nnc3sc(-c4ccco4)nn23)cc1OC	-22.6	5.2	4.2	-6.6	19.1
Cc1ccc(SCC(=O)Nc2ccc(-c3nnc(-c4ccco4)o3)cc2)cc1	-29.9	79.2*	-3.2	8.7	58.0*
C#CCNC(=O)C1=C[C@@H](c2ccc(Br)cc2)[C@H](CCCO)[C@@H](OCC)O1	30.4	-13.5	-0.9	-2.5	0.0
CCOc1ccc(S(=O)(=O)n2ccc(C)n2)c2ccccc12	14.3	6.0	54.6*	0.7	-4.5
COC(=O)c1cc(C#N)c(NCc2ccccc2)nc1C	14.7	9.4	53.8*	8.5	-3.1
Cc1cc(F)ccc1-c1cc(C(=O)NCc2ccco2)[nH]n1	.	.	.	0.5	.
CC(=O)Nc1c(-c2ccccc2)nc2ccc(Cl)cn12	.	.	-14.8	2.1	.
CCN(CC)S(=O)(=O)c1ccc(C(=O)NCc2ccc3c(c2)cc(C)n3C)cc1	-6.0	2.2	-3.7	45.7*	19.6
CN1CCN(C2CN(CCc3ccccc3)S(=O)(=O)C2)CC1 (centres undefined)	.	.	.	17.2	.
O=C(CSc1nnc(COc2ccccc2)n1Cc1ccco1)NCc1ccco1	54.3	38.9*	-2.7	-86.5	50.3*
Cc1ccnc(SCc2cc(=O)c(OC(=O)c3ccco3)co2)n1	1.8	98.1*	-0.4	-1.7	7.6*
COc1ccc(C(CNC(=O)c2nn(-c3ccccc3)c(=O)c3ccccc23)N2CCOCC2)cc1 (centres undefined)	.	.	4.0	7.9	.
S=c1[nH]nc(COc2ccc(Cl)cc2)n1C1CCCCC1	13.5	-0.7	-44.2	-24.1	2.7
CC1=CC2=NC(=O)CC(C)(C(=O)N(CC(=O)NC3CCCC3)c3ccccc3F)N2C=C1 (centres undefined)	22.4	-7.1	-12.6	-0.2	-3.3
SMILES	PHOSPHO1 inh	PABP FP inh	CRFR2-BP antag	PABP1 MLLE inh	eIF4H inh
CCOc1cc2[nH]c(=S)n(C3CC3)c(=O)c2cc1OCC	5.5	1.5	7.5	9.1	2.2
CCC(=O)NCCn1c(C)cc2ccccc21	-14.1	75.4*	6.5	22.5	106.3*
CC(C)CNC(=O)C1(C)CCCN1C(=O)c1cccnc1 (centres undefined)	.	.	.	6.2	.
Clc1ccc(-c2nn3c(C4COc5ccccc5O4)nnc3s2)cc1 (centres undefined)	92.1*	1.7	-82.3	25.2	-9.3
O=C(O)c1cccc(NS(=O)(=O)c2ccc3c(c2)OCCCO3)c1	-35.4	31.8	-23.4	-0.3	-2.1
COc1cc(C=NO)nc(-c2ccccn2)c1	.	.	-7.6	-5.8	.
NC(Cc1ccc(F)cc1)c1csc(Nc2cc(Oc3ccccc3)ncn2)n1 (centres undefined)	.	.	.	-15.4	.
CCNC(=O)N1C[C@H]2CON(C)[C@H]2C[C@H]1c1ccccc1Br	.	.	-11.6	17.6	.
O=C(CCCN1C(=O)/C(=C/c2ccccc2Cl)SC1=S)NCCCN1CCOCC1	22.6	-18.0	-15.8	41.3*	-8.6
CCn1c(SCC(=O)c2cc(C)n(C)c2C)nnc1-c1ccccc1	62.2*	-2.0	-8.4	-0.9	6.0
COc1ccc(NC(=O)C2(C)CCN2C(=O)C(C)C)cc1F (centres undefined)	.	.	.	-6.5	.
S=c1nccc(-c2ccc3c(c2)CCO3)[nH]1	-87.5	-4.0	-12.1	20.1	-13.7
O=C(Nc1cc(C(=O)Nc2ccccc2C(=O)O)cc(C(=O)Nc2ccccc2C(=O)O)c1)c1ccccc1	19.8	48.0	103.6*	1.8	14.6
CSC1=C(C#N)C(c2ccncc2)C(C(=O)Nc2ccccc2)=C(C)N1 (centres undefined)	61.5*	-17.4	1.6	-0.1	-3.9
O=C1C=C(c2ccc3cc[nH]c3c2)C[C@@H](c2ccc3c(c2)OCO3)C1	.	.	-13.4	-8.9	.
O=C(CN1C(=O)/C(=C/c2ccco2)SC1=S)Nc1ccc(C(=O)O)c(O)c1	36.8	81.9*	28.5	-41.0	91.5*
c1ccc2c(-c3nc4ccccc4[nH]3)cccc2c1	.	.	-7.0	-6.5	.
Oc1ccccc1/C=N/c1c(-c2ccco2)nc2ccccn12	26.3	?	-16.7	21.5	?
CCc1cc(=O)oc2cc(C)cc(OCC(=O)C(C)(C)C)c12	28.1	4.0	-14.5	7.6	-11.8
COc1ccccc1NC(=O)c1nc(S(=O)(=O)Cc2ccccc2)ncc1Cl	32.9	7.6	51.0*	22.7	-9.7
CCc1nnc2n1N=C(c1ccc(-c3cc(Cl)ccc3Cl)o1)CS2	89.5*	6.7	0.5	-96.4	24.6
O=C(O)c1ccc2c(c1)[C@@H]1C=CC[C@@H]1[C@H](c1ccccn1)N2	.	.	6.9	42.1*	.
CN1CCN(C(=O)c2cc3c(c(-c4cccc(-c5cc6ccccc6o5)c4)n2)[C@@H](CCO)N(S(=O)C(C)(C)C)C3)CC1 (some centres undefined)	.	.	.	-10.4	.
CCCCC(=O)NC(=S)Nc1ccccc1C(=O)Nc1ccccc1	23.5	-2.9	-5.5	40.1*	-0.7
CCCCn1nnnc1SCC(=O)Nc1ccc(N(C)C)cc1	-64.4	6.3	7.5	-30.1	-5.1
COc1ccc(NC(=O)CN2CCCC2c2cccs2)cc1S(=O)(=O)N1CCCCC1 (centres undefined)	.	.	64.0*	-2.1	.
Cc1cc([N+](=O)[O-])nn1CC(=O)NNC(=S)Nc1ccc(Cl)cc1	93.0*	-4.8	18.0	20.2	-2.6

Bioassay records from PubChem BioAssay.
